Source: PubChem BioAssay
Shown is part of a subset that was picked to be rich in hits.
TTR transcr act = activators of transthyretin transcription; AID 1117267; activation, % at 16.7 µM; SH-SY5Y TTR promoter Gaussia luciferase, luminescence; 100% = recombinant luciferase protein wells; 92,000 tested, 1.3% active;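 active means activation above the mean of all tested compounds plus 3 SD, cut at about 9.5% in these data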;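 further: cells exposed to compounds for one day before reading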
TTR inh HuH7 = HuH7 TTR transcription inhibition, counter-screen | shares compounds with TTR transcr act | HuH7 TTR promoter-Gaussia luciferase reporter, luminescence | inhibition, % at 16.7 µM | 1,100 tested, 4% active;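 active means average inhibition above the solvent-only control wells' mean plus 3 SD, cut at about 15% in these data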;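 further: inhibitors lower well luminescence so higher value means more inhibition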
TTR act confirm = confirmation of human transthyretin transcription activators; 1,100 tested, under 10 active; AID 1117280; activation, % at 16.7 µM; SHSY5Y TTR promoter Gaussia luciferase, luminescence; 100% = purified Lucia enzyme wells, no cells; shares compounds with TTR transcr act;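 active means mean activation above a set limit taken from the earlier primary screen, cut at about 11% in these data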
Each line names hits and unclear results; the compound was inactive in the other large screens (follow-up assays come after a bar, where shown).

COc1ccccc1Cc1c(-c2ccccc2)nc2cc(C)c(Br)c(C)n12	none
Cc1ccc(S(=O)(=O)N(C)c2ccc(C(=O)N3CCN(Cc4ccc5c(c4)OCO5)CC3)cc2)cc1	none
O=S(=O)(Nc1ccccn1)c1ccc(Br)cc1	none
Cc1cc(C)c(C(=O)CC(=O)c2cccnc2)c(C)c1	TTR transcr act 15 | TTR inh HuH7 inactive | TTR act confirm inactive
COc1ccc(C(=O)C2CCCN(C(=O)c3cccc(N(C)C)c3)C2)cc1OC (stereo not given)	TTR transcr act 12 | TTR inh HuH7 inactive | TTR act confirm inactive
CCCC1CCC2(CCCN2CCOC(=O)Nc2ccccc2OC)CC1 (stereo not given)	none
COC(=O)c1ccc(NC(=O)CN2CCN(CCO)CC2)cc1	none
CC(=O)Nc1sc2c(c1-c1nc(-c3ccccc3)cs1)CCN(C(C)C)C2	none
O=C(O)c1cc(-c2ccccc2)nn1CC1CC(c2cccnc2)=NO1 (stereo not given)	TTR transcr act 14.7 | TTR inh HuH7 inactive | TTR act confirm inactive
CN(C)NC(=O)c1cccc(Cl)c1	none
FC(F)(F)c1ccccc1-n1c(-c2cnccn2)n[nH]c1=S	none
CC[C@]12c3[nH]c4cc(CCC(=O)N(C)C)ccc4c3CCN1C(=O)[C@@H](CC(=O)NCc1ccc(OC)c(OC)c1)C[C@@H]2C(=O)N1CCN(C(=O)C2CC2)CC1	none
O=C1c2ccccc2C(=O)N1CCN1CCCCC1	none
N#CCCN(CCCN1CCOCC1)CN1C(=O)c2ccccc2C1=O	TTR transcr act 31 | TTR inh HuH7 inactive | TTR act confirm inactive
CCCCOc1ccc(C(=O)n2ccc3ccc(-c4ccc5ccn(Cc6ccccc6)c5c4)cc32)cc1	none
COc1ccc(Cc2nc3ccc(C(=O)N4CCCC4)cc3o2)cc1	none
Cc1ccnc2c(N3C(=O)C4C5C=CC(C5)C4C3=O)cccc12 (stereo not given)	TTR transcr act 9.8 | TTR inh HuH7 inactive | TTR act confirm inactive
CCOC(=O)C1=C(CSc2nc(-c3ccncc3)ccc2C#N)OC(N)=C(C#N)C1c1ccc(OC)cc1 (stereo not given)	none
CCCCN1CCS(=O)(=O)N(Cc2cn(Cc3cccc(Cl)c3)nn2)C(C(=O)OC)C1 (stereo not given)	none
CC/C=C\[C@H](O)[C@H](O)C1=C(C)C(=O)[C@]2(O1)C(=O)N[C@@](OC)(C(=O)c1ccccc1)[C@@H]2O	none
O=C(O)c1cc([N+](=O)[O-])cc2ccccc12	TTR transcr act 15 | TTR inh HuH7 inactive | TTR act confirm inactive
Cc1nc(N2CCN(C(=O)C3CC3)CC2)c2c3c(sc2n1)CC(C)CC3 (stereo not given)	none
N#Cc1cccc(NC(=O)CCn2ccnc2)c1	none
C=CCn1cc(-c2cccc(Cl)c2)cc(C#N)c1=O	none
S=C(c1cccs1)N1CCN(c2ccccc2)CC1	none
CN(C(=O)COc1ccccc1)c1nc(-c2ccc(F)cc2)cs1	none
O=C1c2cccc(-c3ccc(C(F)(F)F)cc3)c2C2CC=CCN12 (stereo not given)	none
CCN1CCN(c2nc3ccccc3nc2NS(=O)(=O)c2ccc(NC(C)=O)cc2)CC1	TTR transcr act 12 | TTR inh HuH7 inactive | TTR act confirm inactive
C=C(C)C(=O)Nc1cccc(C2=NOC3(C2)C[C@@H](C(N)=O)N(C(=O)C2(C)CC2)C3)c1 (stereo not given in full)	none
COc1ccc(C(=O)OCC(=O)NCC2CCCCC2)cc1F	none
CCOC(=O)c1cc(C(=O)NN)c(C)nc1C	none
COC(=O)[C@]12C[C@H](CC(=O)NCCC(C)C)C(=O)N(Cc3cccc4ccccc34)C1=C[C@H](COCc1ccccc1)O[C@@H]2C	none
O=S(=O)(Nc1nccs1)c1cnc(Cl)c(Br)c1	none
CCCS(=O)(=O)NC(=O)C1(C)CCN(C(=O)c2cc(C)oc2C)C1 (stereo not given)	none
O=C(N1CCC(Cc2ccccc2)CC1)n1ncc(C(O)(c2ccccc2)c2ccccc2)n1	none
O=C(Cc1nnc(NC(=O)Nc2ccc(F)cc2)s1)Nc1ccccc1	none
O=C(C(=O)N1CCC(Cc2ccccc2)CC1)c1cccs1	none
O=C(O)CNS(=O)(=O)c1cccc(Cl)c1	TTR transcr act 15 | TTR inh HuH7 inactive | TTR act confirm inactive
Cc1ccccc1OCC(=O)OCC(=O)N1CCc2ccccc21	none
O=C1N[C@@H](Cc2c[nH]c3ccccc23)C(=O)N[C@H]1Cc1ccccc1	none
O=c1nc(-c2ccccc2)nc(-c2ccccc2)[nH]1	none
COc1ccc(CC(=O)NNC(=O)CCc2ccccc2)cc1	none
Oc1ccc(Nc2ccccc2F)c2cccnc12	none
Nc1[nH]c(C(=O)c2ccccc2)c(-c2cccnc2)c1C(=O)NCCc1c[nH]c2ccccc12	none
CCOC(=O)Cc1csc(NC(=O)COc2ccc3c(c2)CCC3)n1	TTR transcr act 14 | TTR inh HuH7 inactive | TTR act confirm inactive
O=C(COc1ncnc2ccccc12)Nc1cc([N+](=O)[O-])ccc1Cl	TTR transcr act 38 | TTR inh HuH7 inactive | TTR act confirm inactive
CCOC(=O)[C@@]12CCC3=C1N(CCC3)C(=O)[C@H](CC(=O)N1CCOCC1)C2	none
CCN(C(=O)c1ccc(Cl)c([N+](=O)[O-])c1)c1ccccc1	none
CCOC(=O)[C@]12CCCC3=C1N(CCC3)C(=O)[C@@H](CC(=O)N1CCOCC1)C2	none
Cc1ccc(S(=O)(=O)N(C)C[C@H]2Oc3cc(Br)ccc3S(=O)(=O)N([C@H](C)CO)C[C@@H]2C)cc1	none
COC(=O)COc1cccc(-n2cnnn2)c1	TTR transcr act 11 | TTR inh HuH7 inactive | TTR act confirm inactive
C[C@H]1CCC/C=C/C(=O)c2c(cc(O)c(Cl)c2O)CC(=O)O1	none
Cc1cccc(N2CCN(C(=S)NC3CCCCC3)CC2)c1C	TTR transcr act 12 | TTR inh HuH7 inactive | TTR act confirm inactive
CCCC1CCC2(CCCN2CCOC(=O)Nc2ccc(OC)cc2)CC1 (stereo not given)	none
CC(C)CNC(=O)COCc1cc(-c2ccc3c(c2)OCO3)on1	TTR transcr act 12 | TTR inh HuH7 inactive | TTR act confirm inactive
Cc1nnc(SCC(=O)NN2C(=O)NC3(CCCCC3)C2=O)s1	TTR transcr act 11 | TTR inh HuH7 inactive | TTR act confirm inactive
CC(C)NC(=O)N(C)C[C@H]1Oc2cc(Br)ccc2S(=O)(=O)N([C@H](C)CO)C[C@H]1C	none
Cc1ccc(C(C)C)c(O)c1	none
Cc1ccc(N(CC(=O)NCC2CCCO2)C(=O)CCC(=O)Nc2nccs2)cc1C (stereo not given)	none
O=C1C(=O)N(Cc2ccc(-c3ccc(Cl)nc3)cc2)c2ccc(OC(F)(F)F)cc21	none
OCC1OC(Nc2ccccc2C=NO)C(O)C1O (stereo not given)	none
CCOC(=O)C1=C(c2ccccc2)OC(N)=C(C#N)C1c1ccco1 (stereo not given)	TTR transcr act 13 | TTR inh HuH7 inactive | TTR act confirm inactive
O=c1c2ccccc2sn1-c1ccc(Cl)cc1Cl	none
Cc1nnc(SCC(=O)NC2CCCCC2)[nH]c1=O	none
COc1cccc(S(=O)(=O)Nc2ccc3c(c2)[C@H]2C[C@H](CC(=O)N[C@@H](C)c4ccccc4)O[C@H](CO)[C@H]2O3)c1	none
O[C@H]1C[C@H](c2ccc(Cl)cc2)N(CC2CCCCC2)C[C@@H]1n1cc(-c2ccc(F)cc2)nn1	none
